Measured values published in PubChem BioAssay (NCATS).
Values without a mark were called inactive. Inconclusive results are not listed. Activity calls are given as the source filed them.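 Rule for the calls, unless noted: active = compounds whose dose series gives a full or clear partial fitted curve of increased nuclear translocation; inconclusive = weak partial curve or effect only at the top dose; inactive = no dose-dependent translocation response.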

What was measured:
[1] = biological target: Glucocorticoid receptor (Homo sapiens) (UniProt P04150); assay: GR-GFP Redistribution (AID 450); note: potency is the fitted concentration of half-maximal effect
Sequence of Glucocorticoid receptor (Homo sapiens) (P04150 whole entry, looked up, the tested form may be a part): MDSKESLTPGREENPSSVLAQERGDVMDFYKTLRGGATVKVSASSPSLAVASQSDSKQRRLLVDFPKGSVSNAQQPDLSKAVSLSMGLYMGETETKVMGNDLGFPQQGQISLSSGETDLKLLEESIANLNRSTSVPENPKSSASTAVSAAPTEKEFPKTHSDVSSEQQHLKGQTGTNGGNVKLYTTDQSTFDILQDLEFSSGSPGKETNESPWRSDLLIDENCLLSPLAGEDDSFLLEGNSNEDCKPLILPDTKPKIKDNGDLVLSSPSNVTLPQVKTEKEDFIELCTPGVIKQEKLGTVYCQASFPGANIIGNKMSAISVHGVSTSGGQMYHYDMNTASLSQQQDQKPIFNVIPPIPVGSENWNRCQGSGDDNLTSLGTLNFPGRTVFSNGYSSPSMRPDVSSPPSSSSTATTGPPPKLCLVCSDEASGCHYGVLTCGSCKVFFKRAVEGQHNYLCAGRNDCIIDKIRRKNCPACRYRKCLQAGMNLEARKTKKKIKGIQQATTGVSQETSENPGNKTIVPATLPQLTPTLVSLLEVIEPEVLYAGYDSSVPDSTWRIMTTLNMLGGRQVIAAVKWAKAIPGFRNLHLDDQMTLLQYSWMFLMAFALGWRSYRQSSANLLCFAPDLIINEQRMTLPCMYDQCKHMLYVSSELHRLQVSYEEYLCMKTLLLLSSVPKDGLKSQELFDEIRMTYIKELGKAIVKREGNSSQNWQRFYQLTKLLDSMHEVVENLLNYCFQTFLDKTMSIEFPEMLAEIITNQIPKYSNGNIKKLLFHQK

[2] = biological target: Glucocorticoid receptor (Homo sapiens) (UniProt P04150); assay: GR-EFC Redistribution (AID 451; calls by dose curve; note: potency is the fitted concentration of half-maximal effect); details: CHO-K1 GR-EFC translocation, beta-gal luminescence, 2 h
Outline: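 CHO-K1 cells expressing nuclear EA and GR-ED fragments of b-gal; compounds titrated up to 46 uM final, 2 h at 37 C. GR nuclear translocation read as complemented b-gal luminescence after 1 h RT detection.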

[3] = biological target: Mitogen-activated protein kinase 10 (Mus musculus) (UniProt Q61831); assay: JNK3 AlphaScreen Assay (AID 530; active = well fitted curve in either direction with a large enough effect, not every such curve was filed as active;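 note: kinase came from lysate of stimulated human HepG2 cells; signal reports phosphorylation of biotinylated GST-cJun 1-79 at Ser73 with 10 µM ATP; series mostly up to about 57 µM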)
Outline: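 Pre-activated (IL-1β/TNFα) JNK3 in HepG2 lysates phosphorylates biotin-GST-cJun(1-79), 10 uM ATP; anti-phospho-cJun(Ser73) AlphaScreen read at room temperature, pH 7.6 Tris buffer. Compounds pre-incubated 15 min as titrations.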

Row | SMILES | Potency [1] [µM] | Potency [2] [µM] | Potency [3]
1 | C=C1C[C@@]23C[C@]1(O)CC[C@@H]2[C@]12C=C[C@@H](O)[C@@](C)(C(=O)O1)[C@@H]2[C@@H]3C(=O)O | > 46 | > 46 | inactive
2 | Cc1ccccc1N1C(=O)CC(Sc2nnc(-c3ccccc3)o2)C1=O (centres undefined) | > 20.6 |  | 
